Here are results for six compounds from ChEMBL document CHEMBL2218924, “A broad activity screen in support of a chemogenomic map for kinase signalling research and drug discovery” (Biochem J, 2013).

The structures appear in SMILES notation.

Assay [1] deals with Mast/stem cell growth factor receptor Kit (Homo sapiens) (UniProt P10721). Conditions: at 1 µM.
Assay [2] shares this target. Conditions: at 10 µM.
The target in assay [3] is Proto-oncogene tyrosine-protein kinase Src (Homo sapiens) (UniProt P12931). Conditions: at 1 µM.
For assay [4] the target is unchanged. Conditions: at 10 µM.
Assay [5] addresses T1, Eukaryotic elongation factor 2 kinase (Homo sapiens) (UniProt O00418).
T1 sequence (whole entry): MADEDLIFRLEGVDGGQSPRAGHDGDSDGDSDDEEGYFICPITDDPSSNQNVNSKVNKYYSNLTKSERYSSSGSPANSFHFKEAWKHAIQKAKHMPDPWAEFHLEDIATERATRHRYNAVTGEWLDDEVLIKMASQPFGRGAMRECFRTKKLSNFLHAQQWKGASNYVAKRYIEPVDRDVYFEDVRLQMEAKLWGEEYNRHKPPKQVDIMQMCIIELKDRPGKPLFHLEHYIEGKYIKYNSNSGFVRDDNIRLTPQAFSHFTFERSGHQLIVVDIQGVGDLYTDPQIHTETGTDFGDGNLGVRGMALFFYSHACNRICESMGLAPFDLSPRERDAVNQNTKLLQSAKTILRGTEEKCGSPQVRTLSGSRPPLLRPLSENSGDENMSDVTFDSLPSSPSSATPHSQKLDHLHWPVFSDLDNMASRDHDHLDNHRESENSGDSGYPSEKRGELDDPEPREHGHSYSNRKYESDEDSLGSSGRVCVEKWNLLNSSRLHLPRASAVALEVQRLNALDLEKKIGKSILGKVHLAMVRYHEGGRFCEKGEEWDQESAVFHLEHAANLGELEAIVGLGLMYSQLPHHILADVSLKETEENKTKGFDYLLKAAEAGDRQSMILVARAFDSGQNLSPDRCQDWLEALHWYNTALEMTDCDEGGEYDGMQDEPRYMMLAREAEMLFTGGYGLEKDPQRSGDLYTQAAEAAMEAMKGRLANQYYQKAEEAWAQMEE
Conditions: at 1 µM.

In assay [6] the target is T1, Eukaryotic elongation factor 2 kinase (Homo sapiens). Conditions: at 10 µM.
For assay [7], the target named is Serine/threonine-protein kinase mTOR (Homo sapiens) (UniProt P42345). Conditions: at 1 µM.
For assay [8] the target is unchanged. Conditions: at 10 µM.
For assay [9] the target is unchanged. Conditions: at 1 µM. The source holds these as a separate data set.
The target is the same in assay [10]. Conditions: at 10 µM. The source holds these as a separate data set.
Assay [11] addresses Ribosomal protein S6 kinase beta-1 (Homo sapiens) (UniProt P23443). Conditions: at 1 µM.
The target is the same in assay [12]. Conditions: at 10 µM.
Assay [13] deals with Serine/threonine-protein kinase Nek6 (Homo sapiens) (UniProt Q9HC98). Conditions: at 1 µM.
Assay [14] has the same target. Conditions: at 10 µM.
In assay [15] the target is Serine/threonine-protein kinase Nek7 (Homo sapiens) (UniProt Q8TDX7). Conditions: at 1 µM.
Assay [16] shares this target. Conditions: at 10 µM.
In assay [17] the target is T2, Serine/threonine-protein kinase NLK (Homo sapiens) (UniProt Q9UBE8).
T2 sequence (whole entry): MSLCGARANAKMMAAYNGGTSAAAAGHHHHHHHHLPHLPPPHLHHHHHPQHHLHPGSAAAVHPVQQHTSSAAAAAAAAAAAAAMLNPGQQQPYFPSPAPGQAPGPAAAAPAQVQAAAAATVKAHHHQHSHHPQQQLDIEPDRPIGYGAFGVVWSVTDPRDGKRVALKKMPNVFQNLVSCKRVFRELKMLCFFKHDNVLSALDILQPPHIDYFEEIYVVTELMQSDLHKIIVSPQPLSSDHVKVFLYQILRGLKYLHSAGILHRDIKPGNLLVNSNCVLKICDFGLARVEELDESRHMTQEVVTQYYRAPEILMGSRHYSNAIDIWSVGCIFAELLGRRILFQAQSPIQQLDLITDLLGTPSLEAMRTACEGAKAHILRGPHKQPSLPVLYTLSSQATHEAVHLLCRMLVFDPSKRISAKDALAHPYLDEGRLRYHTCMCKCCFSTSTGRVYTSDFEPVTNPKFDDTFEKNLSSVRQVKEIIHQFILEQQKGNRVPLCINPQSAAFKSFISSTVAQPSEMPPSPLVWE
Conditions: at 1 µM.

Assay [18] addresses T2, Serine/threonine-protein kinase NLK (Homo sapiens). Conditions: at 10 µM.
In assay [19] the target is Serine/threonine-protein kinase PAK 2 (Homo sapiens) (UniProt Q13177). Conditions: at 1 µM.
Assay [20] has the same target. Conditions: at 10 µM.

Chain of Ribosomal protein S6 kinase beta-1 (Homo sapiens) (P23443 whole entry, looked up): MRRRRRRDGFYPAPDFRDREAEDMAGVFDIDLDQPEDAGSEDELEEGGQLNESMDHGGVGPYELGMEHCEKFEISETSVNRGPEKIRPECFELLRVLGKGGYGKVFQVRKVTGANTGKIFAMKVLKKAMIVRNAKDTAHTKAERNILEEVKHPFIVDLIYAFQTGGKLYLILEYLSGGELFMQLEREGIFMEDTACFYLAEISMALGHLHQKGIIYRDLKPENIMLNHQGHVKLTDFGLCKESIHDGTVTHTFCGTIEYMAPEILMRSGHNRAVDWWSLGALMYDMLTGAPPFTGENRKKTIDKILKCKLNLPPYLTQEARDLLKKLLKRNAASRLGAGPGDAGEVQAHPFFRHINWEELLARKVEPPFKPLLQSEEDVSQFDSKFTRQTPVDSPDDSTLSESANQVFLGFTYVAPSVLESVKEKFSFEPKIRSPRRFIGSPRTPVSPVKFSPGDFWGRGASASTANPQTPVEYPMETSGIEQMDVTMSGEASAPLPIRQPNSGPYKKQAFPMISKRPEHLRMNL
Chain of Mast/stem cell growth factor receptor Kit (Homo sapiens) (P10721 whole entry): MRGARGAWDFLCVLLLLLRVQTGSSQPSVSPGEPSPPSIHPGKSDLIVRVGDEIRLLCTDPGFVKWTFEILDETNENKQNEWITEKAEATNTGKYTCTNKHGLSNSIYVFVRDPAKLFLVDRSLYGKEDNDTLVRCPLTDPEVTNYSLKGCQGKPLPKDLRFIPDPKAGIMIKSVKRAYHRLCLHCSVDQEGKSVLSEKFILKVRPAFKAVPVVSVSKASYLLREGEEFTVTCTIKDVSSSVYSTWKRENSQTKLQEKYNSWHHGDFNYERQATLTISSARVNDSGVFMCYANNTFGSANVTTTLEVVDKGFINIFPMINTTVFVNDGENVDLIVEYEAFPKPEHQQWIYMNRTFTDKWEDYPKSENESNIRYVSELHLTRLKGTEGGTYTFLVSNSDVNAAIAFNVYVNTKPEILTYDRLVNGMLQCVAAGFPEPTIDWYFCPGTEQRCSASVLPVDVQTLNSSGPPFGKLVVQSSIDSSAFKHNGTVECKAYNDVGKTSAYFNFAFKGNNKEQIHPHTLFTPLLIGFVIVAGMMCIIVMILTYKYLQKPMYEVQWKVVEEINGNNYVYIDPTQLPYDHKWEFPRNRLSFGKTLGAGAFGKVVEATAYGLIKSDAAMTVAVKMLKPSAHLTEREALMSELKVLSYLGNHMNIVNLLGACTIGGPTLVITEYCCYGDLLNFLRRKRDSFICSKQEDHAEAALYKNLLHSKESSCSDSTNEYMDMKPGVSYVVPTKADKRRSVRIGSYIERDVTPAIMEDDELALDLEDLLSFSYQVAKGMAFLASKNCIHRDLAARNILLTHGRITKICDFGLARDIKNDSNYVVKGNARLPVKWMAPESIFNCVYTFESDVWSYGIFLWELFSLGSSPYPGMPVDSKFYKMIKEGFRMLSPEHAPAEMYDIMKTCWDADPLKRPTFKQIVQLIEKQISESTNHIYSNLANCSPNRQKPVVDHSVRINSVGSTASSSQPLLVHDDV
Chain of Serine/threonine-protein kinase Nek7 (Homo sapiens) (Q8TDX7 whole entry, looked up): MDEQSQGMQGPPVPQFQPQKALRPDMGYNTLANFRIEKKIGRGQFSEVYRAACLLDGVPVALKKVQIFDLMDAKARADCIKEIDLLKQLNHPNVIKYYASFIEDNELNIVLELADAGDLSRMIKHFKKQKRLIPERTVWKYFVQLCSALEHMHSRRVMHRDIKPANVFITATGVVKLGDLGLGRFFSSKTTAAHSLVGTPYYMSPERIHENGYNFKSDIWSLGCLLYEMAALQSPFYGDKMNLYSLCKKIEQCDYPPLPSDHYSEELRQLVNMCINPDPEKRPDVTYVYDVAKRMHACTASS
Chain of Proto-oncogene tyrosine-protein kinase Src (Homo sapiens) (P12931 2-536 limits assumed): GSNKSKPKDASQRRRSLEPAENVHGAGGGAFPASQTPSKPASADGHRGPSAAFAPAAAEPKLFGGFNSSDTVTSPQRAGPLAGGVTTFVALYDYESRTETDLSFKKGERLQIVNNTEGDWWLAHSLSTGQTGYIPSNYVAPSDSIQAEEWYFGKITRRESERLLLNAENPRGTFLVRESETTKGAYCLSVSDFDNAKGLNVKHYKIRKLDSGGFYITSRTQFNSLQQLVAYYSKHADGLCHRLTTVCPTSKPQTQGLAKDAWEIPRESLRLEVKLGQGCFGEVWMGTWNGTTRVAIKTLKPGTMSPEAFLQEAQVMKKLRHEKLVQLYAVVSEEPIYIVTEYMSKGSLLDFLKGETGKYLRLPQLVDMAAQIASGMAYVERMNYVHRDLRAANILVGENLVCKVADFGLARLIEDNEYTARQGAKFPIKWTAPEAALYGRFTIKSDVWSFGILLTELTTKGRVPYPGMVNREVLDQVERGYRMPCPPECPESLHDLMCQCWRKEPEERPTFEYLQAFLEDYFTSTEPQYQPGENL
Chain of Serine/threonine-protein kinase Nek6 (Homo sapiens) (Q9HC98 whole entry): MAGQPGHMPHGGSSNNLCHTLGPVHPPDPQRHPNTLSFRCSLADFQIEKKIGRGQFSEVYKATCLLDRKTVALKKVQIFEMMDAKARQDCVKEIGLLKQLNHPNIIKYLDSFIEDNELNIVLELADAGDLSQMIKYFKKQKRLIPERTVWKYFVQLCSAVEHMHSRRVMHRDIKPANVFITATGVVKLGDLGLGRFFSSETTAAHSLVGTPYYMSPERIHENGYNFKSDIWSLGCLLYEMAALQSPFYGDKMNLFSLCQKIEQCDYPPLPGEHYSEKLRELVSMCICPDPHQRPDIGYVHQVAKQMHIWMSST
Chain of Serine/threonine-protein kinase PAK 2 (Homo sapiens) (Q13177 whole entry): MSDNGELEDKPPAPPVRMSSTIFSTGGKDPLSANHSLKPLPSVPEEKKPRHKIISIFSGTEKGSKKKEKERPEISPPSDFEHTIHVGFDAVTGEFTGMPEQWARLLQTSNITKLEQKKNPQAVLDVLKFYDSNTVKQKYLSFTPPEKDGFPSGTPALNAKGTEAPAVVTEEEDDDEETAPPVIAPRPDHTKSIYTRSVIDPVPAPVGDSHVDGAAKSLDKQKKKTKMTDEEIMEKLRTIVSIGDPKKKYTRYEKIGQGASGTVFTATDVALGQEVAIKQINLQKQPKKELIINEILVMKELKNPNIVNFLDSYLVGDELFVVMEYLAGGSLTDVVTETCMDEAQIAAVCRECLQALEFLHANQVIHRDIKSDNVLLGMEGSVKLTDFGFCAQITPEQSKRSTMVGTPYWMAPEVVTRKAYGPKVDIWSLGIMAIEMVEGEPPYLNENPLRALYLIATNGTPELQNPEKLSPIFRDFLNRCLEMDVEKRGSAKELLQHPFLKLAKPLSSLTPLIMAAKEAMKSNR

`CCC(=O)Nc1ccc2ncnc(Nc3cccc(Br)c3)c2c1`: the residual activity – broadly, the signal under treatment as a percentage of the control signal – in assay [1] is 109%; in assay [2] it was 103%; in assay [3] it was 88%; in assay [4], 89%; in assay [5], 94% (inactive); in [6], 107%. Further, the residual activity in [7] is 106%; in assay [8], 104%; in assay [9] it was 123%; in assay [10], 101%; in assay [11], 111%; in assay [12], 127%. Further, the residual activity in assay [13] is 79% (inactive); in assay [14], 110%; in [15] it was 89% (inactive); in assay [16] it was 114% (inactive); in [17], 91%; in [18], 64%. The residual activity in [19] stood at 110%; in [20], 84%.

For the compound `O=C1NC(=O)c2c1c1c3ccccc3[nH]c1c1[nH]c3cc(Br)ccc3c21`, the residual activity came out at 107% in assay [1]; 94% in assay [2]; 117% in [3]; 93% in [4]; 117% in assay [7]; 106% in assay [8]. In addition, the residual activity in assay [9] was 76%; in assay [10], 113%; in [11], 92%; in assay [12] it was 52%; in assay [13], 121% (inactive); in assay [14] it was 117%. Further, the residual activity was 103% (inactive) in assay [15]; 89% (inactive) in assay [16]; 82% in assay [17]; 93% in assay [18]; 122% in assay [19]; 106% in assay [20].

Take `COc1ccc(CNc2nc(N(CCO)CCO)nc3c2ncn3C(C)C)cc1`: the residual activity in [1] is 91%; in assay [2], 66%; in [3], 104%; in assay [4], 82%; in [5] it was 106% (inactive); in [6], 101%. Besides, the residual activity in assay [7] is 106%; in assay [8], 97%; in [9] it was 128%; in assay [10] it was 99%; in assay [11] it was 74%; in assay [12] it was 49%. Also, the residual activity in assay [13] is 107% (inactive); in assay [14], 96%; in assay [15], 96% (inactive); in [16] it was 86% (inactive); in [17] it was 89%; in assay [18], 86%. For the same compound, the results for the residual activity in assay [19] and in assay [20] were 102% and 87%, respectively.

For the compound `O=C(Nc1cccc(Nc2nccc(Nc3cccc(C(F)(F)F)c3)n2)c1)C1CC1`, the residual activity in [1] is 94%; in assay [2], 46%; in assay [3] it was 56%; in assay [4], 12%; in [5] it was 93% (inactive); in assay [6], 101%. Moreover, the residual activity stood at 79% in assay [7]; 83% in assay [8]; 71% in [9]; 84% in [10]; 83% in [11]; 62% in assay [12]. For the same compound, the residual activity in [13] was 107% (inactive); in assay [14], 105%; in assay [15], 103% (inactive); in assay [16], 104% (inactive); in assay [17], 95%; in assay [18], 39%. Moreover, the residual activity is 116% in assay [19] and 58% in assay [20].

On to `O=Nc1c(-c2c(O)[nH]c3ccccc23)[nH]c2ccccc12`, for which the residual activity in assay [1] was 20%; in assay [2], 2%; in [3], 35%; in [4], 5%; in assay [5], 109% (inactive); in [6] it was 93%. For the same compound, the residual activity in assay [7] worked out at 100%; in [8], 98%; in assay [9], 117%; in assay [10], 89%; in assay [11], 37%; in assay [12] it was 13%. Moreover, the residual activity in assay [13] is 91% (inactive); in [14] it was 103%; in [15] it was 106% (inactive); in assay [16], 102% (inactive); in assay [17] it was 82%; in assay [18], 67%. The values for the residual activity in [19] and in assay [20] were 103% and 54%, respectively.

`CCN(CC)CCCCN1c2ccccc2Oc2ccc(Cl)cc21`: the residual activity in [1] was 121%; in [2], 107%; in [3] it was 81%; in assay [4] it was 109%; in [5], 104% (inactive); in [6], 131%. Also, the residual activity was determined as 110% in assay [7]; 110% in assay [8]; 70% in assay [9]; 98% in assay [10]; 79% in [11]; 90% in assay [12]. Besides, the residual activity was 106% (inactive) in assay [13]; 113% in assay [14]; 116% (inactive) in assay [15]; 115% (inactive) in assay [16]; 113% in assay [17]; 96% in [18]. Besides, the residual activity in assay [19] was 117%; in assay [20], 120%.
